The list is not random: actives were taken first. Their share in the collection is about 21%.
Cycloheximide cs: counter-screen hit for Shiga toxin inhibitors, cycloheximide; actives 12% (n = 300,000); cell reporter, cycloheximide protein synthesis inhibition counterscreen; max response, %; in the data active = max response mostly above about 13%, no sharp cut-off; inactive = mostly below about 14%; also: read at 38.3 µM for the half of the compounds with a filed dose
HCV inhibitor: inhibitors of hepatitis C virus infection; Huh7.5.1 HCVcc-Cre infection, luciferase reporter, 44 h; Potency, µM (titrated, usually from 41.8 µM), actives largely listed as inhibitors; actives 3.4% (n = 340,000); AID 651820
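Reporter virus HCVcc-Cre (~0.5 moi) infects cells exposed to compound; seeding density 1,000 cells/well with 4 h settling beforehand. Luminescence, 15 sec read, taken 44 h post-infection following a 15 min RT substrate incubation.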
AMA1 RON2 block: AMA1-RON2 (P. falciparum) interaction inhibition. AlphaScreen AMA1-biotinylated RON2 peptide binding. Potency, µM (series often up to 58.2 µM), most hits filed as inhibitors. actives 0.2% (n = 360,000). AID 720542; also: nearly all actives have a fitted effect of over 45% in size
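AMA1 (3D7) with his tag at 25 nM final met compounds first, then biotinylated RON2 peptide at 25 nM; detection used donor plus acceptor beads, 10 µg/mL apiece, read by AlphaScreen after 30 min at room temperature.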
Shiga toxin inh: Shiga toxin inhibition | Vero cells, Shiga toxin protein synthesis inhibition reporter | inhibition, % at 38.7 µM | actives 9.2% (n = 290,000); in the data active = inhibition mostly above about 28%, no sharp cut-off; inactive = mostly below about 43%
Pf growth 48h: inhibits P. falciparum growth in the first generation, 48 h | actives 5.9% (n = 310,000) | Potency, µM (highest dose often 28.7 µM), usual class: inhibitors | P. falciparum luciferase growth in erythrocytes, 48 h
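First compound was added to culture medium, then infected red cells at 0.1% parasitemia and 2% hematocrit (final). After incubation at 37 C under 5% CO2, luciferase detection reagent was dispensed and light output recorded.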
Pf growth 96h: P. falciparum growth inhibition at 96 hour, primary screen for plastid delayed-death inhibitors; P. falciparum luciferase reporter growth, 96 h; AID 504834; Potency, µM (top dose mostly 28.7 µM), most hits filed as inhibitors; actives 6.9% (n = 320,000)
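Erythrocytes infected with luciferase-expressing P. falciparum were dispensed at 2% hematocrit and 0.05% parasitemia (final), then incubated with compounds 96 hours at 37 C in 5% CO2. Luminescence after detection reagent addition reported growth.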
A number is an active result; n = inactive; u = inconclusive; x = no result given; [ ] = another dose, or the depositor's remark. Unless noted, calls follow the shape of the dose curve; as a rule, active = well fitted curve in the direction sought with a large enough effect; inconclusive = small, poorly fitted or top-dose-only effect, or another doubt; inactive = no such curve, though single readings can be large; an effect the other way counts as inactive or inconclusive.

SMILES	Cycloheximide cs	HCV inhibitor	AMA1 RON2 block	Shiga toxin inh	Pf growth 48h	Pf growth 96h
O=C(c1ccc(F)cc1)n1ccc(-c2cnc(-c3ccccc3)s2)n1	41.5	n	n	73.4	x	n
CC(C)CCNC(=O)CCS(=O)(=O)c1cccc2nonc12	n	n	n	n	n	12µM
CC(=O)Nc1ccc(Nc2nc(-c3cc4ccccc4oc3=O)cs2)cc1	47	u	n	69	n	n
COc1cc(OC)c(C(=O)OCC(=O)N(Cc2ccccc2)C(C)(C)C)cc1OC	n	n	n	n	n	u
CCOC1=C2CN(S(=O)(=O)c3ccc(C)cc3)[C@@H](c3ccc(CC)cc3)C[C@H]2[C@H]2C(=O)N(c3ccccc3)C(=O)[C@H]2C1	x	x	n	x	x	x
CC1(C)CC(=O)c2sc(NC(=O)C3COc4ccccc4O3)nc2C1 (centres undefined)	34	n	n	32	n	n
CNC(=O)C[C@@H]1C(=O)N(c2ccc(Br)cc2)CC1(C)C	x	x	n	x	x	x
CC(C(=O)N(C)Cc1cccc(F)c1)N1CCN(S(=O)(=O)c2ccc3c(c2)OCCCO3)CC1 (centres undefined)	x	n	n	x	u	u
CC(C)(C)C(=O)Nc1ccc(NC(=O)c2ccco2)nc1	n	n	n	n	n	n
COc1cccc(CN(C(=O)c2ccco2)C(C(=O)NC2CCCC2)c2cccnc2)c1 (centres undefined)	n	n	n	n	n	n
O=C(CCCn1c(=O)[nH]c2ccsc2c1=O)Nc1ccc(F)cc1	n	n	n	n	n	n
COc1cccc(CNc2nc3ccccc3n2C(C)C)c1O	n	u	n	n	u	u
Cc1ccccc1-c1nnc(CN2CCC(C)CC2)o1	27	n	n	71	x	n
COc1ccc(-c2cnn3cc(-c4cccc(Cl)c4)cnc23)cc1	n	n	n	n	n	n
Cc1ccc(S(=O)(=O)N(CC(=O)Nc2ccc(Cl)cc2)C(=O)N2CCN(C)CC2)cc1	x	n	n	x	n	n
CN1CCN(c2ccc(NC(=O)c3ccc4c(c3)OCO4)cc2)CC1	42	n	n	72	n	n[5.75 µM]
Cc1[nH]c2ccc(C(=O)Nc3ccncc3)cc2c1C	23	11µM	n	50	u	12µM
O=C(c1ccccc1)N1CCN(C(=O)c2nn3c(C(F)(F)F)cc(-c4ccccc4)nc3c2Br)CC1	n	u	n	n	8.3µM	n
CCCc1cnc(N2CCN(C(=O)c3ccc(F)cc3)CC2)nc1	n	u	n	n	u	u
C[C@@H](NC(=O)c1[nH]cnc1C(=O)Nc1ccccc1F)c1ccccc1	x	x	n	x	x	x
Cc1ccc2oc(/N=C(\N)NC(=O)C3CC3)nc2c1	55	n	n	65	n	n
CCn1c(SCC(=O)Nc2ccccc2)nc2nc3c(cc2c1=O)COC(C)(C)C3	n	u	n	n	u	u
CCCn1c(N)c(N(CCOC)C(=O)c2ccc(S(=O)(=O)N3CCOCC3)cc2)c(=O)[nH]c1=O	x	n	n[11.6 µM]	x	x	x
Fc1ccc(-c2c[nH]c(=S)n2Cc2ccccc2)cc1	n	n	n	n	10µM	u
CNc1nc(NC)c2cn[nH]c2n1	x	n	n	x	x	x
SMILES	Cycloheximide cs	HCV inhibitor	AMA1 RON2 block	Shiga toxin inh	Pf growth 48h	Pf growth 96h
Cc1nn(CC(C)C(=O)N2CCN(S(=O)(=O)c3ccc(Cl)cc3)CC2)c(C)c1C (centres undefined)	n	n	n	n	u	n
Cc1ccc(NC(=S)NC(C)(C)C)c([N+](=O)[O-])c1	25.7	n	n	n	n	u
O=C(CSc1nc2ncccc2[nH]1)c1ccc(F)cc1	43.0	n	n	n	n	n
O=C1Nc2cc(C(=O)NCCN3CCCCCC3)ccc2S/C1=C/c1ccccc1F	x	x	n	x	x	x
COc1ccc(S(=O)(=O)N2CCOCC2)cc1NC(=O)c1ccc(OC(F)F)cc1	x	u	n	x	u	n
COc1cccc(C(=O)N2CCN(Cc3ccccc3C(F)(F)F)CC2)c1	n	n	u	n	n	1.47µM
CCCc1cc(C(=O)Nc2cccc(-c3nn[nH]n3)c2)sc1C	x	x	n	x	x	x
O=C(Nc1nc2ccc(Cl)cc2s1)c1ccc(Br)o1	34	n	n	87	n	n
CCC(=O)c1ccc(N2CCCCC2)c(F)c1	n	n	n	n	n	8.3µM
O=c1c(Br)c(Br)cnn1-c1ccccc1	n	8.9µM	n	n	n	n
CC(=O)c1ccc(-n2c(C)ccc2-c2ccccc2)cc1	29	n	n	n	x	u
c1ccc(Oc2cc(-n3cncn3)ncn2)cc1	n	n	n	39	n	n
CC(Oc1ccccc1F)C(=O)NNC(=O)c1ccc(F)c(S(=O)(=O)N2CCOCC2)c1 (centres undefined)	n	n	n	n	n	n
c1cncc(CNc2ncnc3sccc23)c1	n	n	n	n	n	n
COc1cc(CNCC(C)C)cc(Br)c1OCC(=O)Nc1ccccc1	n	u	n	n	9.28µM	10.4µM
CCC(C)(C)n1nnnc1C(c1cc2ccc(C)cc2[nH]c1=O)N(Cc1cccnc1)Cc1ccco1 (centres undefined)	n	n	n	n	12µM	n
Clc1cnc2nc(SC/C=C/c3ccccc3)[nH]c2c1	n	n	n	n	u	u
COc1ccc(CNC(=O)CN2CCN(c3cccc(C)c3C)CC2)cc1	n	3.16µM	n	n	n	n
CCN(CC)S(=O)(=O)c1cccc(NC(=O)COc2ncnc3sccc23)c1	n	u	n	n	n	n
COc1ccc(-n2nc(C(=O)NCc3ccco3)c3ccccc3c2=O)cc1	n	n	n	n	x	3.3µM
O=C(CN1CCN(c2ccccn2)CC1)N(c1ccccc1)c1ccc2ccccc2c1	n	n	n	n	12µM	5.2µM
COc1ccc(C(=O)Nc2cccc(OC(=O)c3ccco3)c2)cc1	19.9	n	n	n	n	n
O=[N+]([O-])c1ccc(COc2cccnc2)cc1	41	n	n	56	n	u
CC1=C(C(=O)OCc2ccccc2)C(c2ccccc2[N+](=O)[O-])NC(=O)N1C (centres undefined)	n	n	n	n	n	n
COc1ccc(NC(C)=O)cc1S(=O)(=O)NCc1ccc2c(c1)OCO2	x	x	n	x	x	x
COc1ccccc1N1CCN(C(=O)c2ccc3c(c2)CCN3S(=O)(=O)c2ccccc2)CC1	n	13µM	n	n	8.3µM	u
COC(=O)C1=CN(c2ccc(C)cc2)C(N)=C(C#N)C1c1ccccc1F (centres undefined)	x	x	n	x	x	x

Source: PubChem
